Source: PubChem
CTSL1 counter: counter-screen for PFM18AAP inhibitors: inhibitors of F. hepatica cathepsin L1; recombinant F. hepatica cathepsin L1, Z-Leu-Arg-MCA fluorescence; inhibition, % at 5.96 µM; 0.49% of 300,000 active; AID 1906;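 active = inhibition above the mean of all tested compounds plus 3 SD, set per screening campaign, cut at about 17% in these data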;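 note: 0% = plate median of test compound wells and 100% = 1 µM Z-Phe-Ala-diazomethylketone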
PAFAH2 FP inh: inhibitors of human PAFAH2; inhibition, % at 3.39 µM; Q99487; AID 492956; recombinant PAFAH2, FP-rhodamine activity probe, fluorescence polarization; 0.99% of 340,000 active;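 active = inhibition above the mean over all tested compounds plus 3 SD, cut at about 30% in these data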;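 note: inhibitors block probe labeling of enzyme so polarization drops; 0% = enzyme with DMSO and 100% = wells lacking PAFAH2 protein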
PAFAH1B2 inh: PAFAH1B2 (human) inhibition | P68402 | recombinant PAFAH1B2, FP-rhodamine activity probe, fluorescence polarization | inhibition, % at 3.39 µM | 1.2% of 340,000 active;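 active = inhibition above the mean of all tested compounds plus 3 SD, cut at about 24% in these data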;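 note: 0% = enzyme with DMSO and 100% = wells lacking PAFAH1B2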
Target sequence (P68402 whole entry, looked up): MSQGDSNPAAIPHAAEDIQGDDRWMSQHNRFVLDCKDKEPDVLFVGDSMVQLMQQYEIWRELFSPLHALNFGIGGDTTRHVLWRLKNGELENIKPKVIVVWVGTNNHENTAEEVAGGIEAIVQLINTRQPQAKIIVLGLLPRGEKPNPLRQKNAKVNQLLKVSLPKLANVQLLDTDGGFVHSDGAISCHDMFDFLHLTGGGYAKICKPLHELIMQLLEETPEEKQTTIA
pPAFAH FP inh: pPAFAH (human) enzyme inhibition; Q13093; recombinant pPAFAH, FP-rhodamine probe fluorescence polarization; inhibition, % at 3.39 µM; 1.5% of 330,000 active;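 active = inhibition above the mean inhibition across the screen plus 3 SD, cut at about 25% in these data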;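 note: inhibitors block binding of the rhodamine activity-based probe so polarization drops; 0% = enzyme with DMSO and 100% = wells lacking pPAFAH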
PAFAH1B3 FP inh: inhibitors of human PAFAH1B3 | recombinant PAFAH1B3, FP-rhodamine probe, fluorescence polarization | Q15102 | AID 492972 | 0.28% of 340,000 active | inhibition, % at 3.39 µM;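 active = inhibition above the screen-wide average of all tested compounds plus 3 SD, cut at about 25% in these data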;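 note: 0% = enzyme with DMSO only and 100% = wells lacking PAFAH1B3 protein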
Target sequence (Q15102 whole entry, looked up): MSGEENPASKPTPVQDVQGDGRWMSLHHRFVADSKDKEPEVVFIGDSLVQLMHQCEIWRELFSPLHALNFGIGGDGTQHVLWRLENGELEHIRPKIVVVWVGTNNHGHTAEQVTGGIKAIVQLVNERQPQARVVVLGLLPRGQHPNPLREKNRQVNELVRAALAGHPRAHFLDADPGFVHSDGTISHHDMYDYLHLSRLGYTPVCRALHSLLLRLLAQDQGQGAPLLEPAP
PP5 primary: PP5 (human) phosphatase inhibition. P53041. purified PP5c, OMFP substrate fluorescence. 0.18% of 320,000 active. inhibition, % at 6.7 µM. AID 1987;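 active = inhibition above the campaign's mean inhibition across all tested compounds plus 3 SD, cut at about 9.5% in these data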;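 note: 0% = DMSO only and 100% = 100 µM cantharidin control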
PAFAH2 confirm: confirmation of human PAFAH2 inhibitors; shares compounds with PAFAH2 FP inh; inhibition, % at 3.39 µM; 65% of 2,300 active; recombinant PAFAH2, FP-rhodamine activity probe, fluorescence polarization; AID 493030;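 active = mean inhibition over three repeats above a set limit taken from the earlier primary screen, cut at about 30% in these data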;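 note: inhibitor blocks binding of rhodamine activity probe so polarization falls; 0% = enzyme with DMSO and 100% = wells lacking PAFAH2 protein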
* marks the source's active call; other numbers are inactive results. Only some compounds are listed: those with a hit (about 3% of all), similar ones and a draw of the others.

How did CC(C)CSC1=NSC2=NC(=O)/C(=C\c3coc4ccccc4c3=O)C(=N)N12 do in these assays?
CTSL1 counter: 1.7; PAFAH2 FP inh: 36.1*; PAFAH1B2 inh: 23.2; pPAFAH FP inh: 9.8; PAFAH1B3 FP inh: 20.9; PP5 primary: -16.1; PAFAH2 confirm: 22.3

Results for Nc1ccc(C(=O)OCC(=O)NC2CC2)cc1[N+](=O)[O-] ?
CTSL1 counter: -2.4; PAFAH2 FP inh: 59.3*; PAFAH1B2 inh: 6.2; pPAFAH FP inh: -0.3; PAFAH1B3 FP inh: 1.6; PP5 primary: -0.7; PAFAH2 confirm: 47.8*

Results for CSCCC(NS(=O)(=O)c1ccc(Cl)cc1)C(=O)O (configuration not stated) ?
CTSL1 counter: -4.9; PAFAH2 FP inh: 35.4*; PAFAH1B2 inh: 4.2; pPAFAH FP inh: -2.4; PAFAH1B3 FP inh: -0.8; PP5 primary: -0.8; PAFAH2 confirm: 28.6

What do the screens show for `O=C(COC(=O)/C=C/c1ccco1)NCc1ccc(Cl)cc1`?
PAFAH2 FP inh: 42.8*; PAFAH1B2 inh: 3.7; pPAFAH FP inh: -3.1; PAFAH1B3 FP inh: 1.6; PP5 primary: 1.9; PAFAH2 confirm: 37.8*

How did Cc1ccc(C(=O)Nc2ccccc2C(=O)NCc2ccco2)cc1 do in these assays?
PAFAH2 FP inh: 5.0; PAFAH1B2 inh: 0.6; pPAFAH FP inh: 1.1; PAFAH1B3 FP inh: 6.6

Results for N#C/C(=C\c1ccc(O)c([N+](=O)[O-])c1)C(=O)NCc1ccccc1 ?
CTSL1 counter: 9.6; PAFAH2 FP inh: 5.6; PAFAH1B2 inh: 10.3; pPAFAH FP inh: -1.7; PAFAH1B3 FP inh: 5.4; PP5 primary: 0.5

How did O=C(COC(=O)C1CC1)Nc1ccc(Cl)cn1 do in these assays?
PAFAH2 FP inh: 31.3*; PAFAH1B2 inh: 4.8; pPAFAH FP inh: 4.3; PAFAH1B3 FP inh: 0.8; PP5 primary: 2.2; PAFAH2 confirm: 26.7

Results for Cc1ccc(C(=O)OCC(=O)NC2CC2)cc1S(=O)(=O)N1CCOCC1 ?
PAFAH2 FP inh: 50.7*; PAFAH1B2 inh: -4.7; pPAFAH FP inh: 12.4; PAFAH1B3 FP inh: 3.9; PP5 primary: 3.3; PAFAH2 confirm: 32.1*

Results for CC(=O)c1ccc(NC(=O)c2ccc(NC(=O)CCS(=O)(=O)c3cccs3)cc2)cc1 ?
CTSL1 counter: 0.7; PAFAH2 FP inh: 71.6*; PAFAH1B2 inh: -0.3; pPAFAH FP inh: 0.8; PAFAH1B3 FP inh: -0.5; PP5 primary: 5.3; PAFAH2 confirm: 58.2*

What do the screens show for `O=C(COC(=O)/C=C/c1ccc(Cl)cc1)NC(=O)NCc1ccccc1`?
PAFAH2 FP inh: -17.5; PAFAH1B2 inh: -7.5; pPAFAH FP inh: -7.2; PAFAH1B3 FP inh: -7.4; PP5 primary: 1.1

Results for O=C(NNC(=O)c1ccncc1)Nc1cc(Cl)ccc1Cl ?
PAFAH2 FP inh: -0.5; PAFAH1B2 inh: 3.2; PAFAH1B3 FP inh: 9.1

Results for CC(=O)Nc1nnc(-c2ccc3c(c2)CCCC3)o1 ?
CTSL1 counter: 4.0; PAFAH2 FP inh: -2.1; PAFAH1B2 inh: 4.0; pPAFAH FP inh: -0.9; PAFAH1B3 FP inh: -1.7; PP5 primary: 0.5

How did O=C(Cn1[nH]c(=O)c2ccccc2c1=O)NCCN1C(=O)S/C(=C\c2ccccc2)C1=O do in these assays?
PAFAH2 FP inh: 31.5*; PAFAH1B2 inh: 2.1; pPAFAH FP inh: 9.2; PAFAH1B3 FP inh: 3.8; PAFAH2 confirm: 4.3

What do the screens show for `N#Cc1ccsc1NC(=O)COC(=O)C1=NNC(=O)CC1`?
PAFAH2 FP inh: 8.9; PAFAH1B2 inh: 6.1; pPAFAH FP inh: 12.2; PAFAH1B3 FP inh: 14.2; PP5 primary: 1.4

Results for Cc1ccc(C(=O)OCC(=O)c2ccccc2)cc1 ?
CTSL1 counter: -0.7; PAFAH2 FP inh: 37.5*; PAFAH1B2 inh: -4.4; pPAFAH FP inh: 7.6; PAFAH1B3 FP inh: -5.3; PP5 primary: 4.7; PAFAH2 confirm: 24.2

How did COCCN(C(=S)Nc1c(C)cc(C)cc1C)C(C)c1cccs1 (configuration not stated) do in these assays?
CTSL1 counter: -2.3; PAFAH2 FP inh: 31.3*; PAFAH1B2 inh: 1.8; pPAFAH FP inh: 7.0; PAFAH1B3 FP inh: 5.0; PP5 primary: 0.5; PAFAH2 confirm: 28.2
